The results in this text go back to PubChem BioAssay.

The test system of experiment [1] is PRMT1 (protein arginine N-methyltransferase 1). In words: PRMT1 binders on small-molecule microarrays, primary screen, biochemical, small-molecule microarray, 635 nm fluorescence (AID 1088).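 Note: binding of Prmt1 protein to compounds spotted on small-molecule microarray slides.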 The following applies: small-molecule microarray binding, higher = more signal.
Experiment [2] in a line: yeast growth modulation, basal conditions, primary screen, YJM789 clinical isolate, OD600, 24 h (AID 1089).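 Note: growth of clinical yeast isolate S. cerevisiae YJM 789 seeded 1000 cells per well; test concentration not given here.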 The settings on record: S. cerevisiae YJM789 growth, higher = more signal, called active from +8 up or from −8 down.
Experiment [3] in a line: fission yeast growth modulation, primary screen, strain 972, OD600, 24 h, no modulator (AID 1090).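 Note: basal condition with compound alone and no growth modifier present; test concentration not given here.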 The following applies: S. pombe 972 growth, higher = more signal, called active from +8 up or from −8 down.
Experiment [4] is described as follows: S. cerevisiae growth modulation with rapamycin, primary screen, strain BY4716, OD600, 96 h (AID 1091). Note: test concentration not given here. The following applies: higher = more signal, called active from +8 up or from −8 down.
Experiment [5] deals with Torsin-1A-interacting protein 2 (Homo sapiens) (UniProt Q8NFQ8). In words: LULL1 binders on small-molecule microarray, primary screen, cell lysate, human LULL1 lysate, 635/667 nm fluorescence (AID 1092).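 Note: probe is lysate of COS7 cells overexpressing human LULL1; score merges per-feature 667 nm fluorescence with signal-to-noise.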 The settings on record: hLULL1 lysate binding, 635 nm fluorescence, higher = more signal.
The nature of experiment [6]: E. coli growth modulation, two-sided OD650, primary screen, E. coli filamentation project, strain DRC41, 24 h (AID 1093).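 Note: MC1000 strain lacking acrAB efflux and sulA so SOS filamentation is blocked; test concentration not given here.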 The settings on record: OD650, 24 h, higher = more signal, called active from +8 up or from −8 down.
Experiment [7] can be described thus: small-molecule microarray binders of probe aLefty2, primary screen, biochemical, biotinylated probe, 635/667 nm fluorescence (AID 1094).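 Note: score merges spot fluorescence near 667 nm with spot signal-to-noise ratio.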 The following applies: higher = more signal.
The test system of experiment [8] is Noggin (protein binding on small-molecule microarray). Put plainly: Noggin binders on small-molecule microarray, primary screen, biochemical, 635/667 nm fluorescence (AID 1095).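 Note: score merges 667 nm feature fluorescence with signal to noise over triplicate slides.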 The following applies: 635 nm fluorescence, higher = more signal.
Experiment [9] has as its target Neurogenic locus notch homolog protein 3 (Homo sapiens) (UniProt Q9UM47). Put plainly: NOTCH3 binders on small-molecule microarray, primary screen, biochemical, 635/667 nm fluorescence (AID 1096). The following applies: NOTCH3 binding, 635 nm fluorescence, higher = more signal.
Experiment [10] can be described thus: small-molecule microarray binders of probe aEGFR, primary screen, biochemical, biotinylated probe, 635/667 nm fluorescence (AID 1097).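 Note: probe is a biotinylated anti-EGFR antibody binding compounds printed on slides; score combines fluorescence near 667 nm and signal to noise of each spot.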 The settings on record: higher = more signal.
The test system of experiment [11] is Plasmodium falciparum Sir2 (PF13_0152, Sir2A). Put plainly: pfSir2 binders on small-molecule microarrays, primary screen, biochemical, small-molecule microarray, 635 nm fluorescence (AID 1098).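 Note: score merges spot fluorescence intensity with its signal-to-noise ratio.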 The following applies: small-molecule microarray binding, fluorescence 635 nm; higher = more signal.
Experiment [12] in a line: small-molecule microarray binders of probe aDKK1, primary screen, biochemical, biotinylated probe, 635/667 nm fluorescence (AID 1099).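 Note: score merges 667nm spot fluorescence with signal to noise across triplicate slides; reference of the scale not given here.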 The settings on record: higher = more signal.
Experiment [13] is described as follows: small-molecule microarray binders of probe aCHRDL2, primary screen, biochemical, biotinylated probe, 635/667 nm fluorescence (AID 1100). The settings on record: higher = more signal.
Experiment [14] in a line: splicing luciferase reporter signal modulators, primary screen, spliceosome inhibition project, cell-based, HEK293, splice +/- reporter (AID 1101).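 Note: HEK293 cells carrying a splicing-competent luciferase reporter gene; test concentration not given here.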 The following applies: luminescence, 24 h, higher = more signal, called active from +8 up or from −8 down.
Experiment [15] concerns the target Fibroblast growth factor 10 (Homo sapiens) (UniProt O15520). Put plainly: FGF10 binders on small-molecule microarrays, primary screen, biochemical, small-molecule microarray, 635 nm fluorescence (AID 1102). The settings on record: FGF10 binding, fluorescence 635 nm, higher = more signal.
Experiment [16] concerns glycogen synthase kinase-3 (GSK3A per assay name; protocol says GSK3B). Put plainly: GSK3 binders on small-molecule microarrays, primary screen, biochemical, small-molecule microarray, 635 nm fluorescence, GSK3A (AID 1103). Note: the record names both GSK3A and GSK3B. The following applies: small-molecule microarray binding, fluorescence 635 nm; higher = more signal.
Experiment [17] concerns the target Epidermal growth factor receptor (Homo sapiens) (UniProt P00533). In words: EGFR binders on small-molecule microarrays, primary screen, biochemical, small-molecule microarray, 635 nm fluorescence (AID 1104).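 Note: score merges 667 nm emission intensity with spot signal to noise over triplicate slides.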 The settings on record: EGFR binding, higher = more signal.
Experiment [18] concerns the target Follistatin-related protein 3 (Homo sapiens) (UniProt O95633). Put plainly: FSTL3 binders on small-molecule microarrays, primary screen, biochemical, small-molecule microarray, 635 nm fluorescence (AID 1105).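 Note: score merges emission near 667 nm and signal to noise per printed spot across three slides.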 The settings on record: FSTL3 binding, higher = more signal.
The target in experiment [19] is Dickkopf-related protein 1 (Homo sapiens) (UniProt O94907). Put plainly: DKK1 binders on small-molecule microarrays, primary screen, biochemical, small-molecule microarray, 635 nm fluorescence scan (AID 1106).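 Note: score merges emission near 667 nm with signal to noise over three replicate slides.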 The following applies: DKK1 binding, higher = more signal.
The test system of experiment [20] is Inhibin beta A chain (activin A). In words: INHBA (activin A) binders on microarrays, primary screen, biochemical, small-molecule microarray, 635 nm fluorescence scan (AID 1107).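 Note: mouse activin A protein probed at 4.33 µg/mL on printed slides; score merges bound-protein fluorescence near 667 nm with spot signal-to-noise.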 The settings on record: small-molecule microarray binding, higher = more signal.

Calls of active or inactive are those of the source.

Chain of Dickkopf-related protein 1 (Homo sapiens) (O94907 whole entry, looked up): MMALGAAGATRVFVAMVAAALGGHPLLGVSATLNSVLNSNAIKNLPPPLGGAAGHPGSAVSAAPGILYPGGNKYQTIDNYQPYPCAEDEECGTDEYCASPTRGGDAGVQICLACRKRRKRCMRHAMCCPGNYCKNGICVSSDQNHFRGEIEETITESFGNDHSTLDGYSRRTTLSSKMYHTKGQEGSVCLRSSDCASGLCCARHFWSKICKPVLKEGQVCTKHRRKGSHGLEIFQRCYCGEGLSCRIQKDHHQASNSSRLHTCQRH
Chain of Neurogenic locus notch homolog protein 3 (Homo sapiens) (Q9UM47 whole entry, looked up): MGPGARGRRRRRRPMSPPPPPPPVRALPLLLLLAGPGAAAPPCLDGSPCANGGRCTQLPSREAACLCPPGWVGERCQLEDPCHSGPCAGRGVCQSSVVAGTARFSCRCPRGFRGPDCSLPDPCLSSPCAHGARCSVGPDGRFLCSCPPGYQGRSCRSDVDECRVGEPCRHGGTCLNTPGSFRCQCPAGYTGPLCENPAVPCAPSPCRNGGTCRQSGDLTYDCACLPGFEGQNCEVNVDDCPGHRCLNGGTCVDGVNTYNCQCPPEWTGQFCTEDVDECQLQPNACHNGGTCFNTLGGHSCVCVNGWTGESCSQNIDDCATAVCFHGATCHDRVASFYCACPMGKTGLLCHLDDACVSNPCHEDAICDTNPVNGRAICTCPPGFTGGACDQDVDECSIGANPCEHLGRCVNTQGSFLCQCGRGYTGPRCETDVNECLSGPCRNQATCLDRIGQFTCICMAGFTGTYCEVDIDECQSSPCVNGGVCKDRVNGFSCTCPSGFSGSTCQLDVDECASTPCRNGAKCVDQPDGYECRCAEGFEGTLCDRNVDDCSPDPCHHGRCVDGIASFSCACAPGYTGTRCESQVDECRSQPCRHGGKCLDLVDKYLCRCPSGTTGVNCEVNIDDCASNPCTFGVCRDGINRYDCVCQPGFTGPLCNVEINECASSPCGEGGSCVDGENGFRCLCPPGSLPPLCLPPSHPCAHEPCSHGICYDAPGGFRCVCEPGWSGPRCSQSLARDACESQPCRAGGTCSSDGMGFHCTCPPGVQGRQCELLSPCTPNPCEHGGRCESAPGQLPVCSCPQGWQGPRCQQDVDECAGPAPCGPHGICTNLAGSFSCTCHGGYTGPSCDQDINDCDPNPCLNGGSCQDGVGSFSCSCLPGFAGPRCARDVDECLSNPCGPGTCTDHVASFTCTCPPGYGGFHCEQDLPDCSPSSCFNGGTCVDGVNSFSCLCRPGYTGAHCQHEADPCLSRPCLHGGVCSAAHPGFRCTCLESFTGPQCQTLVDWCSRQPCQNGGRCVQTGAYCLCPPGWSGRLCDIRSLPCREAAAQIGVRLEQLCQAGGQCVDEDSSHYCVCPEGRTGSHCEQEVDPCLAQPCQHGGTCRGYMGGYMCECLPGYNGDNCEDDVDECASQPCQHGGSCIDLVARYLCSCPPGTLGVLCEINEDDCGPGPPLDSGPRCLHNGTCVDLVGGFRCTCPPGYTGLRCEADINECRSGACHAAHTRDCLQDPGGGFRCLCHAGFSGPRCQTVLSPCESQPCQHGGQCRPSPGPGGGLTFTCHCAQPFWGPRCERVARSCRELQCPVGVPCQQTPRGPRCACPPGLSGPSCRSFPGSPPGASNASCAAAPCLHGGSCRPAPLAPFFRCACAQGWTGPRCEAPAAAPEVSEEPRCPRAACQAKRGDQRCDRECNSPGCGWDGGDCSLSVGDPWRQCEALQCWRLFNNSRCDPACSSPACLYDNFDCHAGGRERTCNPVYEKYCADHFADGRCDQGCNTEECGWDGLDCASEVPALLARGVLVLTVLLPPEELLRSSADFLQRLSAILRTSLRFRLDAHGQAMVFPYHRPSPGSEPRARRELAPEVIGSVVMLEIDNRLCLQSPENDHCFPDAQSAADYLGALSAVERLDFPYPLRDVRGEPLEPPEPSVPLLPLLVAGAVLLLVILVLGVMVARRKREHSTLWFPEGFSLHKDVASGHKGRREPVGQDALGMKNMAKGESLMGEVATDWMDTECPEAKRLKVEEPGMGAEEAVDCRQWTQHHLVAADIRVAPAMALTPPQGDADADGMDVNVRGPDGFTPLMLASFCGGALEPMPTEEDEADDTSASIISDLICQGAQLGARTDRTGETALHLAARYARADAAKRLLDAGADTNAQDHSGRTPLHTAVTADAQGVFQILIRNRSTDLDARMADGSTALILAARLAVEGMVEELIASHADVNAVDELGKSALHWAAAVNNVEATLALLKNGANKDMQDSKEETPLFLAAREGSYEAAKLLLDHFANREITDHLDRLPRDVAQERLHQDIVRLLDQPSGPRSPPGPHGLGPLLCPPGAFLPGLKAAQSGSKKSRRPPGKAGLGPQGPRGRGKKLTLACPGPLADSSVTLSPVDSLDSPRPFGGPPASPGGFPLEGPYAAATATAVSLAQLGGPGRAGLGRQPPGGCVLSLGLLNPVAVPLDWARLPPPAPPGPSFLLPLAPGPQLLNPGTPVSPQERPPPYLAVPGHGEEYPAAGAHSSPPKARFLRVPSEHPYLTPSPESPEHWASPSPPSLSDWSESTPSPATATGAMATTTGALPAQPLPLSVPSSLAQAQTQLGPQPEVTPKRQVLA
Chain of Follistatin-related protein 3 (Homo sapiens) (O95633 whole entry, looked up): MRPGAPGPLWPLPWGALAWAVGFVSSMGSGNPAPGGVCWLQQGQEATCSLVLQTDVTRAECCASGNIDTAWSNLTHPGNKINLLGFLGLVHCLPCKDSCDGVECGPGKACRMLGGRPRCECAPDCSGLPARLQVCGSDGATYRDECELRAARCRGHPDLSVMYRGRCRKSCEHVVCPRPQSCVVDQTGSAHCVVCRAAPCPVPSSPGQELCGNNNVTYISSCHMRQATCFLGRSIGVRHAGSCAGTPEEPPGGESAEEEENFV
Chain of Epidermal growth factor receptor (Homo sapiens) (P00533 whole entry, looked up): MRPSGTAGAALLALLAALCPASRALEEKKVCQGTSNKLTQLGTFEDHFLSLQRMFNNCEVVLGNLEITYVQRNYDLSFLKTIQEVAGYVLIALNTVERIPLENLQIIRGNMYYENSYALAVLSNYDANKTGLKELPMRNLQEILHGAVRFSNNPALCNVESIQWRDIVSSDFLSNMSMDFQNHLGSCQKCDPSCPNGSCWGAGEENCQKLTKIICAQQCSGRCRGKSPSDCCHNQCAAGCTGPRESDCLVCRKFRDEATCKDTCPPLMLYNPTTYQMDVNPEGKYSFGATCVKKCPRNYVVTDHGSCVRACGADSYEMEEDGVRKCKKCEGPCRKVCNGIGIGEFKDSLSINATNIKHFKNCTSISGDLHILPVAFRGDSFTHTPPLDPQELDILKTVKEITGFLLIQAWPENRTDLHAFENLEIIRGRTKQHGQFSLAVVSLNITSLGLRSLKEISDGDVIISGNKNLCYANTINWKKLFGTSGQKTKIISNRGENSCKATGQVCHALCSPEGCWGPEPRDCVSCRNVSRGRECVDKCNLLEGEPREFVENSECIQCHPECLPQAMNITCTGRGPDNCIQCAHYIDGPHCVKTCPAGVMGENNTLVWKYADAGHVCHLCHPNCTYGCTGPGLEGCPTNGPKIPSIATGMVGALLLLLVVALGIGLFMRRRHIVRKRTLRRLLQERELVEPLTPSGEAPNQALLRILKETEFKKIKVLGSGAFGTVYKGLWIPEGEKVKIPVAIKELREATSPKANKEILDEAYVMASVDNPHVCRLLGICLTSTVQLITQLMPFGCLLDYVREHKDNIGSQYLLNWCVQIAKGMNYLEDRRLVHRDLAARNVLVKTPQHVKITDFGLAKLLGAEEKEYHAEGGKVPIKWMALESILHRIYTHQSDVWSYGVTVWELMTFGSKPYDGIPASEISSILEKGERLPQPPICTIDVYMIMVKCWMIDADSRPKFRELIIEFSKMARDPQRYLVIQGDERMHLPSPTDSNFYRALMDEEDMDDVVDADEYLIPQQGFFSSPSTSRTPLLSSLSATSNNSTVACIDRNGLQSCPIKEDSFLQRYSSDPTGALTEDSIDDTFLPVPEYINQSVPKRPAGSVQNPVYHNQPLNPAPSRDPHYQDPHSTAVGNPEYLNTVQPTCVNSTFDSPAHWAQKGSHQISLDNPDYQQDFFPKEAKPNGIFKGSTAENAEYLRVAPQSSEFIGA
Chain of Torsin-1A-interacting protein 2 (Homo sapiens) (Q8NFQ8 whole entry, looked up): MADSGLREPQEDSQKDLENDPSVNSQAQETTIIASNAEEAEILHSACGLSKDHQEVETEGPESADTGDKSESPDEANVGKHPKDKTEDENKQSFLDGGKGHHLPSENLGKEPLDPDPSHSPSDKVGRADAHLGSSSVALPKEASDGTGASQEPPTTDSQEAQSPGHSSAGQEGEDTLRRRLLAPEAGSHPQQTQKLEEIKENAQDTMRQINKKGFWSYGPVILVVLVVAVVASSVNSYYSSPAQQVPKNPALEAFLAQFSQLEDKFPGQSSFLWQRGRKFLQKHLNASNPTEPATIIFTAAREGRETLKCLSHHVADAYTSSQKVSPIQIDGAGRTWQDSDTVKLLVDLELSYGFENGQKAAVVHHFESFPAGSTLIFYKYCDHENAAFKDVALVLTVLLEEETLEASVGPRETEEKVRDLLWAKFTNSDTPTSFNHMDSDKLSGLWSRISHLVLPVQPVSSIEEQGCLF
Chain of Fibroblast growth factor 10 (Homo sapiens) (O15520 whole entry, looked up): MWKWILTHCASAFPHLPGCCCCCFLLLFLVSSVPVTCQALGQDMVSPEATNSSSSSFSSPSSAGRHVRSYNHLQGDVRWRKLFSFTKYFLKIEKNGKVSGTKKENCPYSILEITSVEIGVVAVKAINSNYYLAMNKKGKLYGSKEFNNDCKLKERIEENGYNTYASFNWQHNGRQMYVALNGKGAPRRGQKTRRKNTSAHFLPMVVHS

Take `COC(=O)[C@@]1(Cc2ccc(F)cc2)[C@H]2c3cc(C(=O)N(C)C)n(Cc4ccc(OC)c(OC)c4)c3C[C@H]2CN1C(=O)c1ccccc1`: the composite z-score is -1.32 in experiment [1]; 1.54 in [5]; 0.498 in [7]; -0.344 in experiment [8]; -0.309 in experiment [9]; 0.365 in [10]. The composite z-score was -0.236 in experiment [11]; 1.08 in experiment [12]; 0.43 in [13]; 0.495 in experiment [15]; -1.21 in experiment [16]; 0.278 in experiment [17]. Besides, the figures for the composite z-score in experiment [18], in [19] and in experiment [20] were -0.32, -0.686 and 0.939, respectively. The z-score in [2] was 0.0573 (inactive); in experiment [3] it was -0.636 (inactive); in experiment [4], -0.249 (inactive); in experiment [6] it was -0.31 (inactive); in experiment [14] it was -3.2 (inactive).
Turning to `CC(C)CON=C1C[C@@H](O)[C@@H](O)[C@@H]2[C@@H]3C(=O)N([C@@H](C)c4ccccc4)C(=O)[C@@H]3CC[C@H]12`, the composite z-score was 1.54 in experiment [1]; 2.73 in experiment [5]; -0.128 in experiment [7]; 1.12 in [8]; 1.08 in experiment [9]; -0.0146 in [10]. Besides, the composite z-score in experiment [11] was 0.43; in experiment [12], -0.325; in [13], -0.565; in experiment [15] it was 1.07; in experiment [16], 0.778; in experiment [17] it was 0.39. Besides, the composite z-score was 1.24 in [18], 0.76 in [19] and -0.204 in [20]. Besides, the z-score in experiment [2] is 0.466 (inactive); in experiment [3], 0.443 (inactive); in experiment [4] it was -0.0803 (inactive); in [6] it was 0.0955 (inactive); in experiment [14], 0.115 (inactive).
Consider `C[C@@H](c1ccccc1)N1C(=O)[C@H]2[C@H]3[C@H](O)[C@H](O)CC(=NOC[C@@H](O)COCc4ccco4)[C@@H]3CC[C@H]2C1=O`, for which the composite z-score in experiment [1] is -0.291; in [5], 0.304; in experiment [7] it was -0.217; in [8], -1.01; in experiment [9] it was -1.1; in [10] it was -0.221. The composite z-score in [11] is 0.693; in experiment [12], -0.349; in [13], -0.402; in experiment [15], -0.953; in experiment [16], -0.468; in experiment [17] it was -0.0809. The composite z-score was -1.31 in experiment [18], -1.03 in experiment [19] and -0.365 in [20]. In addition, the z-score in experiment [2] is 0.539 (inactive); in [3], 0.37 (inactive); in experiment [4], 1.3 (inactive); in experiment [6] it was 0.181 (inactive); in experiment [14], -0.115 (inactive).
With `COC(=O)[C@]1(CO)N=C(c2ccc(OCCCO)cc2)O[C@@H]1c1ccccc1N=[N+]=[N-]`, the composite z-score was 1.53 in experiment [1]; 3.19 in experiment [5]; -0.0639 in experiment [7]; 1.82 in [8]; 0.298 in [9]; -0.162 in experiment [10]. Moreover, the composite z-score in experiment [11] amounted to 0.428; in [12], 0.341; in experiment [13], 0.194; in experiment [15], 1.36; in [16] it was 0.521; in experiment [17] it was 0.384. Also, the composite z-score stood at 0.393 in [18], 0.356 in [19] and 0.653 in experiment [20]. Moreover, the z-score in experiment [2] was -0.726 (inactive); in experiment [3], -0.683 (inactive); in experiment [4], -1.12 (inactive); in [6], 0.269 (inactive); in experiment [14], -0.121 (inactive).
Consider `CC[C@@H](c1ccccc1)n1c(=O)n2n(c1=O)[C@H]1[C@H](O)[C@@H]3O[C@@H]3C(=NOCC=C(C)CCC=C(C)C)[C@H]1CC2`, for which the composite z-score in experiment [1] was 1.23; in [5], 1.54; in [7] it was -0.137; in experiment [8] it was 1.33; in [9], 0.955; in experiment [10], 0.14. Moreover, the composite z-score in experiment [11] is 0.785; in experiment [12] it was -0.156; in [13], -0.359; in experiment [15] it was 0.524; in experiment [16], 0.412; in [17], 0.446. Further, the composite z-score was 1.27 in experiment [18], 0.916 in experiment [19] and 0.619 in experiment [20]. For the same compound, the z-score in experiment [2] was 0.676 (inactive); in experiment [3], 0.052 (inactive); in [4], 1.28 (inactive); in experiment [6], -0.327 (inactive); in [14], 1.95 (inactive).
